The results in this text go back to the supplement of paper PMC9262897, “Low-cost anti-mycobacterial drug discovery using engineered E. coli” (Nature Communications, 2022).

Holding throughout (assay): growth (OD600 after 10 h); higher = more growth (less inhibition)
Assay [1] relates to E. coli TESEC Alr+ wild-type control. The conditions noted are these: compound 0.1 mM; raw OD600 reference: median of DMSO wells 0.241, cell-free background 0.041. As for the experimental part:
(§1)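 TESEC Mtb Alr E. coli, or the Alr+ wild-type control, in 384-well plates with Prestwick library compounds at 0.1 mM and 1% DMSO, across arabinose induction levels of 1E3 to 1E7 nM. Growth is read as OD600 after 10 h at 37 °C in triplicate biological replicates.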

For assay [2], the system named is E. coli TESEC Mtb Alr. Conditions: compound 0.1 mM. As for the experimental part:
as §1

The next assay relates to E. coli TESEC Mtb Asd. Conditions: compound 0.1 mM. As to the method: (§2)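 TESEC E. coli strains in which the native enzyme is deleted and replaced by arabinose-inducible Mtb Asd, DapB, CysH or TrpD, each grown in its selective medium. Strains were screened against the Prestwick library at 0.1 mM and 1% DMSO in 384-well format at low and high arabinose induction. Growth is read as OD600 after 10 h in triplicate.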

Assay [3] concerns E. coli TESEC Mtb Alr. The conditions noted are these: compound 0.1 mM. As to the method:
(§3)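 TESEC Mtb Alr E. coli (ΔaraC ΔtolC ΔentC Δalr ΔdadX, arabinose-inducible Mtb Alr) or the Alr+ wild-type control strain, grown in defined M9-fructose medium without D-alanine in 96-well plates with Prestwick library compounds at 0.1 mM and 1% DMSO. Low Alr induction is 0.1 µM arabinose and high induction is 10 mM arabinose.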
The source holds these as a separate data set.

Assay [4] has as its system E. coli TESEC Alr+ wild-type control. Conditions: compound 0.1 mM; raw OD600 reference: median of DMSO wells 0.49, cell-free background 0.052. As for the experimental part:
as §3

In a further assay the test system is E. coli TESEC Mtb DapB. Conditions: compound 0.1 mM. As to the method:
as §2

[5] abbreviates: arabinose 1000 nM, raw OD600 reference: median of DMSO wells 0.294, cell-free background 0.041.
Setting [6] is: arabinose 10000 nM, raw OD600 reference: median of DMSO wells 0.264, cell-free background 0.041.
Where [7] appears, read: arabinose 100000 nM, raw OD600 reference: median of DMSO wells 0.201, cell-free background 0.041.
[8] abbreviates: arabinose 1000000 nM, raw OD600 reference: median of DMSO wells 0.193, cell-free background 0.041.
The mark [9] stands for this setting: arabinose 10000000 nM, raw OD600 reference: median of DMSO wells 0.146, cell-free background 0.041.
[10] abbreviates: arabinose induction (level): High, raw OD600 reference: median of DMSO wells 0.331, cell-free background 0.041.
The mark [11] stands for this setting: arabinose induction (level): Low, raw OD600 reference: median of DMSO wells 0.417, cell-free background 0.041.
Where [12] appears, read: arabinose 100 nM, raw OD600 reference: median of DMSO wells 0.413, cell-free background 0.052.
The mark [13] stands for this setting: arabinose 10000000 nM, raw OD600 reference: median of DMSO wells […], cell-free background 0.052.
The mark [14] stands for this setting: arabinose induction (level): High, raw OD600 reference: median of DMSO wells […], cell-free background 0.041.
Where [15] appears, read: arabinose induction (level): Low, raw OD600 reference: median of DMSO wells 0.227, cell-free background 0.041.

Structures can show the parent of a compound that is named as a salt. ± gives the standard deviation of the averaged measurements.

`C[C@H](N)[C@H](O)c1ccc(O)c(O)c1` [Levonordefrin]: the growth in assay [1] was 0.1755 ± 0.00087; with E. coli TESEC Mtb Alr [2] (setting [5]), 0.276 ± 0.013; in the assay on E. coli TESEC Mtb Alr [2] (setting [6]) it was 0.26 ± 0.0038; in the assay on E. coli TESEC Mtb Alr [2] (setting [7]), 0.206 ± 0.0036; in the assay with E. coli TESEC Mtb Alr [2] (setting [8]) it was 0.118 ± 0.0043; in the assay on E. coli TESEC Mtb Alr [2] (setting [9]), 0.131 ± 0.0047. The growth with E. coli TESEC Mtb Asd (setting [10]) is 0.194 ± 0.014; with E. coli TESEC Mtb Asd (setting [11]) it was 0.357 ± 0.0047; in the assay with E. coli TESEC Mtb Alr [3] (setting [12]) it was 0.398 ± 0.024; in the assay with E. coli TESEC Mtb Alr [3] (setting [13]), 0.371 ± 0.017.
Take `CN(C)C(=O)Oc1cccc([N+](C)(C)C)c1` [Neostigmine bromide]: the growth in assay [1] was determined as 0.256 ± 0.0033; in the assay on E. coli TESEC Mtb Alr [2] (setting [5]), 0.316 ± 0.0053; with E. coli TESEC Mtb Alr [2] (setting [6]) it was 0.273 ± 0.0057; with E. coli TESEC Mtb Alr [2] (setting [7]), 0.225 ± 0.033; in the assay on E. coli TESEC Mtb Alr [2] (setting [8]), 0.19 ± 0.0043; in the assay on E. coli TESEC Mtb Alr [2] (setting [9]) it was 0.168 ± 0.0075. For the same compound, the growth came to 0.222 ± 0.028 in the assay on E. coli TESEC Mtb Asd (setting [10]); 0.331 ± 0.14 in the assay with E. coli TESEC Mtb Asd (setting [11]); 0.563 ± 0.068 in assay [4]; 0.404 ± 0.012 with E. coli TESEC Mtb Alr [3] (setting [12]); 0.339 ± 0.011 with E. coli TESEC Mtb Alr [3] (setting [13]).
For the compound `CNCC(O)c1ccc(O)cc1` (racemic) [(+,-)-Synephrine], the growth in assay [1] was determined as 0.239 ± 0.0073; in the assay on E. coli TESEC Mtb Alr [2] (setting [5]), 0.2963 ± 0.00035; with E. coli TESEC Mtb Alr [2] (setting [6]) it was 0.267 ± 0.01; in the assay on E. coli TESEC Mtb Alr [2] (setting [7]) it was 0.175 ± 0.012; with E. coli TESEC Mtb Alr [2] (setting [8]) it was 0.198 ± 0.012; with E. coli TESEC Mtb Alr [2] (setting [9]), 0.141 ± 0.0004. Besides, the growth in the assay on E. coli TESEC Mtb Asd (setting [10]) turned out to be 0.222 ± 0.018; in the assay on E. coli TESEC Mtb Asd (setting [11]) it was 0.322 ± 0.076; in the assay with E. coli TESEC Mtb Alr [3] (setting [12]), 0.4195 ± 0.0029; in the assay with E. coli TESEC Mtb Alr [3] (setting [13]) it was 0.325 ± 0.027.
With `CC(=O)OCC(=O)[C@H]1CC[C@H]2[C@@H]3CC[C@H]4C[C@H](O)CC[C@]4(C)[C@H]3C(=O)C[C@]12C` [Alfadolone acetate], the growth in assay [1] came out at 0.15 ± 0.0034; in the assay on E. coli TESEC Mtb Alr [2] (setting [5]), 0.196 ± 0.003; in the assay on E. coli TESEC Mtb Alr [2] (setting [6]), 0.222 ± 0.0029; in the assay on E. coli TESEC Mtb Alr [2] (setting [7]), 0.194 ± 0.0054; in the assay with E. coli TESEC Mtb Alr [2] (setting [8]), 0.153 ± 0.0021; in the assay on E. coli TESEC Mtb Alr [2] (setting [9]) it was 0.109 ± 0.0024. For the same compound, the growth in the assay with E. coli TESEC Mtb Asd (setting [10]) worked out at 0.289 ± 0.075; in the assay on E. coli TESEC Mtb Asd (setting [11]) it was 0.19 ± 0.0093; in the assay with E. coli TESEC Mtb DapB (setting [14]), 0.137 ± 0.0076; with E. coli TESEC Mtb DapB (setting [15]) it was 0.157 ± 0.03; in the assay with E. coli TESEC Mtb Alr [3] (setting [12]), 0.395 ± 0.007; with E. coli TESEC Mtb Alr [3] (setting [13]) it was 0.257 ± 0.0074.
In the case of `CC(C)CC(N(C)C)C1(c2ccc(Cl)cc2)CCC1` (stereo unspecified) [Sibutramine HCl], the growth in assay [1] worked out at 0.198 ± 0.0063; with E. coli TESEC Mtb Alr [2] (setting [5]), 0.264 ± 0.0096; in the assay with E. coli TESEC Mtb Alr [2] (setting [6]), 0.269 ± 0.0079; with E. coli TESEC Mtb Alr [2] (setting [7]), 0.193 ± 0.032; with E. coli TESEC Mtb Alr [2] (setting [8]) it was 0.131 ± 0.0058; with E. coli TESEC Mtb Alr [2] (setting [9]), 0.137 ± 0.0051. Further, the growth with E. coli TESEC Mtb Asd (setting [10]) came out at 0.213 ± 0.043; in the assay with E. coli TESEC Mtb Asd (setting [11]), 0.37 ± 0.098; in the assay on E. coli TESEC Mtb DapB (setting [14]) it was 0.161 ± 0.014; in the assay with E. coli TESEC Mtb DapB (setting [15]), 0.185 ± 0.012; in the assay on E. coli TESEC Mtb Alr [3] (setting [12]) it was 0.414 ± 0.0078; in the assay with E. coli TESEC Mtb Alr [3] (setting [13]) it was 0.35 ± 0.014.
Take `CC[C@@]1(O)C(=O)OCc2c1cc1n(c2=O)Cc2cc3ccccc3nc2-1` [Camptothecine (S,+)]: the growth in assay [1] worked out at 0.2398 ± 0.0022; in the assay with E. coli TESEC Mtb Alr [2] (setting [5]) it was 0.28 ± 0.012; in the assay with E. coli TESEC Mtb Alr [2] (setting [6]) it was 0.267 ± 0.0074; in the assay on E. coli TESEC Mtb Alr [2] (setting [7]), 0.192 ± 0.016; in the assay with E. coli TESEC Mtb Alr [2] (setting [8]), 0.184 ± 0.0026; in the assay with E. coli TESEC Mtb Alr [2] (setting [9]) it was 0.141 ± 0.0034. In addition, the growth in the assay with E. coli TESEC Mtb Asd (setting [10]) stood at 0.292 ± 0.075; in the assay with E. coli TESEC Mtb Asd (setting [11]), 0.43 ± 0.046; in the assay with E. coli TESEC Mtb Alr [3] (setting [12]), 0.465 ± 0.052; in the assay with E. coli TESEC Mtb Alr [3] (setting [13]), 0.434 ± 0.031.
Take `C[C@]12COC(=O)C[C@@H]1CC[C@@H]1[C@@H]2CC[C@@]2(C)[C@H]1CC[C@]2(C)O` [Oxandrolone]: the growth in assay [1] is 0.157 ± 0.0027; with E. coli TESEC Mtb Alr [2] (setting [5]) it was 0.189 ± 0.0087; in the assay on E. coli TESEC Mtb Alr [2] (setting [6]), 0.232 ± 0.0096; with E. coli TESEC Mtb Alr [2] (setting [7]), 0.126 ± 0.0067; in the assay with E. coli TESEC Mtb Alr [2] (setting [8]) it was 0.105 ± 0.005; in the assay on E. coli TESEC Mtb Alr [2] (setting [9]) it was 0.12 ± 0.0015. For the same compound, the growth in the assay on E. coli TESEC Mtb Asd (setting [10]) amounted to 0.148 ± 0.0058; with E. coli TESEC Mtb Asd (setting [11]), 0.319 ± 0.033; in the assay with E. coli TESEC Mtb Alr [3] (setting [12]), 0.42 ± 0.0079; in the assay with E. coli TESEC Mtb Alr [3] (setting [13]), 0.246 ± 0.019.
Regarding `CN(C)C(=O)Oc1ccc[n+](C)c1` [Pyridostigmine iodide], the growth in assay [1] was determined as 0.248 ± 0.011; in the assay with E. coli TESEC Mtb Alr [2] (setting [5]), 0.305 ± 0.0085; in the assay on E. coli TESEC Mtb Alr [2] (setting [6]), 0.25 ± 0.0086; in the assay with E. coli TESEC Mtb Alr [2] (setting [7]) it was 0.253 ± 0.012; with E. coli TESEC Mtb Alr [2] (setting [8]) it was 0.181 ± 0.0086; in the assay on E. coli TESEC Mtb Alr [2] (setting [9]) it was 0.138 ± 0.0049. Further, the growth with E. coli TESEC Mtb Asd (setting [10]) amounted to 0.335 ± 0.049; in the assay on E. coli TESEC Mtb Asd (setting [11]) it was 0.434 ± 0.076; in the assay with E. coli TESEC Mtb Alr [3] (setting [12]) it was 0.404 ± 0.017; with E. coli TESEC Mtb Alr [3] (setting [13]), 0.355 ± 0.0089.
On to `C=CCN1CC[C@]23c4c5ccc(O)c4O[C@H]2C(=O)CC[C@@]3(O)[C@H]1C5` [Naloxone hydrochloride], for which the growth in assay [1] stood at 0.244 ± 0.012; in the assay with E. coli TESEC Mtb Alr [2] (setting [5]), 0.266 ± 0.026; with E. coli TESEC Mtb Alr [2] (setting [6]), 0.27 ± 0.016; with E. coli TESEC Mtb Alr [2] (setting [7]), 0.192 ± 0.021; with E. coli TESEC Mtb Alr [2] (setting [8]), 0.178 ± 0.0076; in the assay with E. coli TESEC Mtb Alr [2] (setting [9]) it was 0.137 ± 0.0051. The growth came to 0.295 ± 0.066 in the assay on E. coli TESEC Mtb Asd (setting [10]); 0.498 ± 0.028 with E. coli TESEC Mtb Asd (setting [11]); 0.479 ± 0.016 in assay [4]; 0.419 ± 0.0087 in the assay with E. coli TESEC Mtb Alr [3] (setting [12]); 0.317 ± 0.026 in the assay with E. coli TESEC Mtb Alr [3] (setting [13]).
